# Measurements taken from the supplement of paper PMC8728848.
# The entries come from a sample that favours the strongest signals as a whole.
# B1: Nc3LysM (protein)
# chain: QFTVPPDTTAEPNTIKTCTWWHVAGSGDSCTSIASTYGITSEQFARWDMETTDSPKNPSVATACKLTVGNSYCIENNFGQDDPPTPSISSSTLIGTATTSTTASTTTGNGISTPTPIQEGMETATTTTSSGNGITTPTPTQAGMETVGNCDRFHLVKSGDQCGTIASTYGITLANFYSWNPAVGTSCQSLWLDTYVCVRTIGFVPPKTTTTTTKKPTSTTSAGGVATPTPTQPGMETVSGCKKFHKGRGNVSTVASGDQCGTIATRYGISLANFYSWNPAVGSSCQTLWLDYYVCVGR
# How the values were obtained:
# Assay in all cases: glycan array binding signal (z-score within array); higher = stronger binding
# Conditions in all cases: glycan notation: IUPAC condensed, linker removed
# [1] = molecular target: GlcNAc(b1-2)[GlcNAc(b1-6)]Man(a1-6)[GlcNAc(b1-2)Man(a1-3)]Man(b1-4)GlcNAc(b1-4)[Fuc(a1-6)]GlcNAc
# Procedure, shortened: (§1)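 Glycan array data were curated from 3228 arrays in the Consortium for Functional Glycomics database and kept only where the protein sequence was available. Glycan names were converted to IUPAC-condensed notation, and columns mapping to the same glycan were averaged. The binding signal is a within-array Z-score, averaged across arrays of the same protein sequence at different concentrations or buffers and across linkers. Negative Z-scores can be read as non-binding.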
# [2] = molecular target: GlcNAc(b1-3)Gal(b1-4)Glc
# Procedure, shortened: as §1
# [3] = molecular target: GlcNAc(b1-3)Gal(b1-4)GlcNAc(b1-3)Gal(b1-4)GlcNAc(b1-3)Gal(b1-4)GlcNAc(b1-2)Man(a1-3)[GlcNAc(b1-3)Gal(b1-4)GlcNAc(b1-3)Gal(b1-4)GlcNAc(b1-3)Gal(b1-4)GlcNAc(b1-2)Man(a1-6)]Man(b1-4)GlcNAc(b1-4)GlcNAc
# Procedure, shortened: as §1
# [4] = molecular target: GlcNAc(b1-3)Gal(b1-4)GlcNAc(b1-3)Gal(b1-4)GlcNAc(b1-3)Gal(b1-4)GlcNAc(b1-3)Gal(b1-4)GlcNAc(b1-2)Man(a1-3)[GlcNAc(b1-3)Gal(b1-4)GlcNAc(b1-3)Gal(b1-4)GlcNAc(b1-3)Gal(b1-4)GlcNAc(b1-3)Gal(b1-4)GlcNAc(b1-2)Man(a1-6)]Man(b1-4)GlcNAc(b1-4)GlcNAc
# Procedure, shortened: as §1
# [5] = molecular target: GlcNAc(b1-3)Gal(b1-4)GlcNAc(b1-6)[GlcNAc(b1-3)]Gal(b1-4)GlcNAc
# Procedure, shortened: as §1
# [6] = molecular target: GlcNAc(b1-3)GalNAc
# Procedure, shortened: as §1
# [7] = molecular target: GlcNAc(b1-4)GlcNAc(b1-4)GlcNAc
# Procedure, shortened: as §1
# [8] = molecular target: GlcNAc(b1-4)GlcNAc(b1-4)GlcNAc(b1-4)GlcNAc(b1-4)GlcNAc
# Procedure, shortened: as §1
# [9] = molecular target: GlcNAc(b1-4)GlcNAc(b1-4)GlcNAc(b1-4)GlcNAc(b1-4)GlcNAc(b1-4)GlcNAc
# Procedure, shortened: as §1
# [10] = molecular target: Man(a1-3)[Man(a1-6)]Man(b1-4)GlcNAc(b1-4)[Fuc(a1-6)]GlcNAc
# Procedure, shortened: as §1
# [11] = molecular target: Neu5Ac(a2-3)Gal(b1-3)GlcNAc(b1-2)[Neu5Ac(a2-3)Gal(b1-3)GlcNAc(b1-4)]Man(a1-6)[Neu5Ac(a2-3)Gal(b1-3)GlcNAc(b1-2)Man(a1-3)]Man(b1-4)GlcNAc(b1-4)GlcNAc
# Procedure, shortened: as §1
# [12] = molecular target: Neu5Ac(a2-3)Gal(b1-3)[Neu5Ac(a2-6)]GlcNAc(b1-3)[Fuc(a1-3)[Gal(b1-4)]GlcNAc(b1-6)]Gal(b1-4)Glc
# Procedure, shortened: as §1
# [13] = molecular target: Neu5Ac(a2-3)Gal(b1-4)[Fuc(a1-3)]GlcNAc(b1-3)Gal(b1-4)GlcNAc
# Procedure, shortened: as §1
# [14] = molecular target: Neu5Ac(a2-3)Gal(b1-4)[Fuc(a1-3)]GlcNAc(b1-6)[Gal(b1-3)]GalNAc
# Procedure, shortened: as §1
# [15] = molecular target: Neu5Ac(a2-3)[GalNAc(b1-4)]Gal(b1-4)GlcNAc
# Procedure, shortened: as §1
# [16] = molecular target: Neu5Ac(a2-6)Gal(b1-3)GlcNAc(b1-3)[Gal(b1-4)GlcNAc(b1-6)]Gal(b1-4)Glc
# Procedure, shortened: as §1
# [17] = molecular target: Neu5Ac(a2-6)Gal(b1-4)GlcNAc(b1-2)Man(a1-3)Man(b1-4)GlcNAc(b1-4)GlcNAc
# Procedure, shortened: as §1
# [18] = molecular target: Neu5Ac(a2-6)Gal(b1-4)GlcNAc(b1-2)Man(a1-6)[GlcNAc(b1-2)Man(a1-3)]Man(b1-4)GlcNAc(b1-4)GlcNAc
# Procedure, shortened: as §1
# [19] = molecular target: Neu5Ac(a2-6)Gal(b1-4)GlcNAc(b1-3)Gal(b1-4)GlcNAc(b1-3)[Neu5Ac(a2-6)Gal(b1-4)GlcNAc(b1-3)Gal(b1-4)GlcNAc(b1-6)]GalNAc
# Procedure, shortened: as §1
# [20] = molecular target: Neu5Ac(a2-6)Gal(b1-4)GlcNAc(b1-3)Gal(b1-4)GlcNAc(b1-6)[Gal(b1-3)]GalNAc
# Procedure, shortened: as §1
# [21] = molecular target: Neu5Ac(a2-6)GalNAc
# Procedure, shortened: as §1
# [22] = molecular target: Neu5Ac(a2-6)GlcNAc(b1-4)GlcNAc(b1-4)GlcNAc
# Procedure, shortened: as §1
# [23] = molecular target: Neu5Ac(a2-8)Neu5Ac(a2-3)Gal(b1-3)GalNAc(b1-4)[Neu5Ac(a2-8)Neu5Ac(a2-3)]Gal(b1-4)Glc
# Procedure, shortened: as §1
# [24] = molecular target: Neu5Ac(a2-8)Neu5Ac(a2-8)Neu5Ac(a2-3)[Gal(b1-3)GalNAc(b1-4)]Gal(b1-4)Glc
# Procedure, shortened: as §1
# [25] = molecular target: Neu5Ac(a2-8)Neu5Ac(a2-8)Neu5Ac(a2-3)[GalNAc(b1-4)]Gal(b1-4)Glc
# Procedure, shortened: as §1
binder,measurement,setting,value
B1,glycan array binding signal (z-score),[1],-0.037
same,glycan array binding signal (z-score),[2],-0.132
same,glycan array binding signal (z-score),[3],-0.013
same,glycan array binding signal (z-score),[4],-0.036
same,glycan array binding signal (z-score),[5],0.184
same,glycan array binding signal (z-score),[6],0.056
same,glycan array binding signal (z-score),[7],2.52
same,glycan array binding signal (z-score),[8],17.3
same,glycan array binding signal (z-score),[9],16.7
same,glycan array binding signal (z-score),[10],0.04
same,glycan array binding signal (z-score),[11],0.123
same,glycan array binding signal (z-score),[12],-0.004
same,glycan array binding signal (z-score),[13],0.009
same,glycan array binding signal (z-score),[14],-0.127
same,glycan array binding signal (z-score),[15],-0.172
same,glycan array binding signal (z-score),[16],-0.162
same,glycan array binding signal (z-score),[17],0.14
same,glycan array binding signal (z-score),[18],0.31
same,glycan array binding signal (z-score),[19],0.111
same,glycan array binding signal (z-score),[20],-0.099
same,glycan array binding signal (z-score),[21],0.071
same,glycan array binding signal (z-score),[22],-0.143
same,glycan array binding signal (z-score),[23],-0.231
same,glycan array binding signal (z-score),[24],0.394
same,glycan array binding signal (z-score),[25],-0.059
